Among the data in article PMC7862700, “An all-to-all approach to the identification of sequence-specific readers for epigenetic DNA modifications on cytosine” are binding signal values, retold here.

Common to all, as to test: DAPPL (digital affinity profiling via proximity ligation, sequencing); 10 mM Tris-HCl pH 7.5, 50 mM NaCl, 1 mM DTT, 4% glycerol, room temperature, 30 min; GST-TFs on glutathione beads, 16-mer random dsDNA library, 0.1% formaldehyde crosslink after washing; high values mean tight binding
One assay deals with T1, FLI1 (Homo sapiens, UniProt Q01543 1-452).
T1 sequence: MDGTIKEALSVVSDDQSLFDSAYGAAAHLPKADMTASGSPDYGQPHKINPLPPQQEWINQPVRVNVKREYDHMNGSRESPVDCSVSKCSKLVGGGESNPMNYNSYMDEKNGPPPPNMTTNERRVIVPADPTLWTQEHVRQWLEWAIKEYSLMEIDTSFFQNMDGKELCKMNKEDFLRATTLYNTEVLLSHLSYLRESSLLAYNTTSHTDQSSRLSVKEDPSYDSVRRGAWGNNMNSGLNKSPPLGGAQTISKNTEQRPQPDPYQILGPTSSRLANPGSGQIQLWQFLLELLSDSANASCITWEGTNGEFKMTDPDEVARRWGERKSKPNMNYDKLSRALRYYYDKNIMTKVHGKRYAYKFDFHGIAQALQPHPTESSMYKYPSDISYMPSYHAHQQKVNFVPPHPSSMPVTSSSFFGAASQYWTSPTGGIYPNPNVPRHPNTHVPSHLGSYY
The settings on record: protein: recombinant; tags: N-terminal GST; dsDNA, one strand shown. The essentials: (§1)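 Each value of binding signal is a hexamer's read frequency for a factor divided by the same hexamer's frequency in the tag-only sample. Barcoded, bead-captured GST fusions of human transcription factors made in yeast were pooled with that sample and incubated with 200 nmole of a random double-stranded 16-mer DNA library in Tris/NaCl/DTT/glycerol buffer at room temperature for 30 min. Washing, 0.1% formaldehyde crosslinking, proximity ligation, PCR and Illumina NextSeq500 sequencing followed.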

Another assay has as its target T2, ELK1 (Homo sapiens, UniProt P19419 1-428).
T2 sequence: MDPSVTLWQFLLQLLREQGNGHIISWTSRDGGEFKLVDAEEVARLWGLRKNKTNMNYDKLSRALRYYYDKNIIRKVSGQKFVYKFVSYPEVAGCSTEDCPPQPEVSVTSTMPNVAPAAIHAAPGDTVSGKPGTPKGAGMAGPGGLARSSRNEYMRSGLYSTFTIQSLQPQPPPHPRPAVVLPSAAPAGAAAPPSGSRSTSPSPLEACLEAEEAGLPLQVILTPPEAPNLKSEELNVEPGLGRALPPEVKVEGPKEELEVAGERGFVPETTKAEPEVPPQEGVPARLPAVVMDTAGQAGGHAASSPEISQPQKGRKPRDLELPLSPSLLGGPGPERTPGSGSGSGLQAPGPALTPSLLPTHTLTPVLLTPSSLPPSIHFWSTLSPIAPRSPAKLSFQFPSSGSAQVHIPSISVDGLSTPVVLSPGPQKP
As to conditions: protein: recombinant; tags: N-terminal GST; dsDNA, one strand shown. The essentials:
as §1

For a further assay, the target named is T3, FEV (Homo sapiens, UniProt Q99581 1-238).
T3 sequence: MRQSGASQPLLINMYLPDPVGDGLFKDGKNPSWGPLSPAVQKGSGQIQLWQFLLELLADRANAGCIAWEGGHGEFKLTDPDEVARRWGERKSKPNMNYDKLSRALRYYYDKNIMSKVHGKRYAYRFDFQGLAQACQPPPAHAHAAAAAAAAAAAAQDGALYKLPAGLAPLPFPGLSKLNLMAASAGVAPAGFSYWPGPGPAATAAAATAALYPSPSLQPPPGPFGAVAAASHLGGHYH
As to conditions: protein: recombinant; tags: N-terminal GST; dsDNA, one strand shown. The essentials: as §1

In the next assay the target is HSF1 (Homo sapiens, UniProt Q00613 1-529). As to conditions: protein: recombinant; tags: N-terminal GST; chain copies: 3; dsDNA, one strand shown. In outline: as §1
Another assay addresses T4, ELF3 (Homo sapiens, UniProt P78545 1-371).
T4 sequence: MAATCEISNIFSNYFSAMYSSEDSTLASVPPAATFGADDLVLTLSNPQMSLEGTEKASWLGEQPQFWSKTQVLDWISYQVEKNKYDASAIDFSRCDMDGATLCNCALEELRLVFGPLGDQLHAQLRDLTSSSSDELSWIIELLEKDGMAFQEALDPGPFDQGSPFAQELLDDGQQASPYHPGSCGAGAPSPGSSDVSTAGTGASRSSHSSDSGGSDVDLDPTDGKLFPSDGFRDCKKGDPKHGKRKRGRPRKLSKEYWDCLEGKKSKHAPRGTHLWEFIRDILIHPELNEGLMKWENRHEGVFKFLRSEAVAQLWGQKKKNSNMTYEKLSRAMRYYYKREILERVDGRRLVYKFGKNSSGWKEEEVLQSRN
The settings on record: protein: recombinant; tags: N-terminal GST; dsDNA, one strand shown. The essentials: as §1

For another assay, the target named is CRX (Homo sapiens, UniProt O43186 1-299). The settings on record: protein: recombinant; tags: N-terminal GST; dsDNA, one strand shown. In outline:
as §1

The target of a further assay is T5, ERF (Homo sapiens, UniProt P50548 1-548).
T5 sequence: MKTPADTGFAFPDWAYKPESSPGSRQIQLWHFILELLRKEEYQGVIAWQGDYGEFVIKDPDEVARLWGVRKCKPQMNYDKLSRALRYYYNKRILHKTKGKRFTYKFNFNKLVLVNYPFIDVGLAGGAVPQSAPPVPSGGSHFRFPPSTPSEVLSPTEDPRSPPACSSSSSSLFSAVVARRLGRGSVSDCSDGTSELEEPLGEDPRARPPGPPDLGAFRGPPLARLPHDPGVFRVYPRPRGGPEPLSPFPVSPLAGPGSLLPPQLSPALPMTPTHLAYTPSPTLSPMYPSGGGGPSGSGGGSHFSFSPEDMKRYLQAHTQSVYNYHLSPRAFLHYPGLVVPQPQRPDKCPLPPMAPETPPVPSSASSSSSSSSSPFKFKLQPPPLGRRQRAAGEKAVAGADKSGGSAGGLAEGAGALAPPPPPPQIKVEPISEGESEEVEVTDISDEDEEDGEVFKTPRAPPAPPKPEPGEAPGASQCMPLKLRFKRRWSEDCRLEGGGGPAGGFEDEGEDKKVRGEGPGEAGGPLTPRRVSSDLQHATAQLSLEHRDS
The settings on record: protein: recombinant; tags: N-terminal GST; dsDNA, one strand shown. The essentials: as §1

The next assay addresses T6, ETV3L (Homo sapiens, UniProt Q6ZN32 1-361).
T6 sequence: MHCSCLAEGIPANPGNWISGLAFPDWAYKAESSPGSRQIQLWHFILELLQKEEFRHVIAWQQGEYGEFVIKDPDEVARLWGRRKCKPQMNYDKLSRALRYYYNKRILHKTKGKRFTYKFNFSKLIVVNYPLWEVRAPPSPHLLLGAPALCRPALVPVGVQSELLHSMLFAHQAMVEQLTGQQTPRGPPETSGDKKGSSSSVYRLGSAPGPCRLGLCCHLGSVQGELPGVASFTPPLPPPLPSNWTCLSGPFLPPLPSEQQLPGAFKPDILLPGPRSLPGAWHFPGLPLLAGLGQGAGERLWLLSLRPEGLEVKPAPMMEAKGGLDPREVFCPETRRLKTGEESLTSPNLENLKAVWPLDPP
The settings on record: protein: recombinant; tags: N-terminal GST; dsDNA, one strand shown. In outline:
as §1

The next assay deals with T7, ETS2 (Homo sapiens, UniProt P15036 1-469).
T7 sequence: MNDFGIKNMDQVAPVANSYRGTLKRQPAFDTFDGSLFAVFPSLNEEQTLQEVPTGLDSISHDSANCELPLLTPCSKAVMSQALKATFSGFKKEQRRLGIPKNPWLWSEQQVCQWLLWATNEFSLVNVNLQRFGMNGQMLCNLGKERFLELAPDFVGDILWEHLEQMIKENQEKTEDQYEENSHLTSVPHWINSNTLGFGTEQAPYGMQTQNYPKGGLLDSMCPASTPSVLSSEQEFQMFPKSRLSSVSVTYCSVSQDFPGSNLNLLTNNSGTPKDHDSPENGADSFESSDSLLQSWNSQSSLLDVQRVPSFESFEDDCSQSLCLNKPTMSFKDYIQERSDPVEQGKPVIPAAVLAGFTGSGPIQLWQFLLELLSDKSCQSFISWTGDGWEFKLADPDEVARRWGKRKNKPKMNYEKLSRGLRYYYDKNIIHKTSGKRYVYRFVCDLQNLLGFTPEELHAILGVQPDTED
The settings on record: protein: recombinant; tags: N-terminal GST; dsDNA, one strand shown. The essentials:
as §1

For another assay, the target named is T8, SPDEF (Homo sapiens, UniProt O95238 1-335).
T8 sequence: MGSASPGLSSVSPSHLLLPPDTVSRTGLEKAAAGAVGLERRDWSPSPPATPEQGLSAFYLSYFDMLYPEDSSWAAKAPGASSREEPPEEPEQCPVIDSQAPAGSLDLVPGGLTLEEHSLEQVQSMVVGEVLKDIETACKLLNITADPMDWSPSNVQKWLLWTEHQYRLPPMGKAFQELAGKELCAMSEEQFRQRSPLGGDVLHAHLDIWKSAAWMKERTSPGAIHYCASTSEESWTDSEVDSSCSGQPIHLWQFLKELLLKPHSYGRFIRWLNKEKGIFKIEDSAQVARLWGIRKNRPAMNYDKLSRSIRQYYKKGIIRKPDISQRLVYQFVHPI
The settings on record: protein: recombinant; tags: N-terminal GST; dsDNA, one strand shown. In outline:
as §1

Another assay has as its target T9, ETV7 (Homo sapiens, UniProt Q9Y603 1-341).
T9 sequence: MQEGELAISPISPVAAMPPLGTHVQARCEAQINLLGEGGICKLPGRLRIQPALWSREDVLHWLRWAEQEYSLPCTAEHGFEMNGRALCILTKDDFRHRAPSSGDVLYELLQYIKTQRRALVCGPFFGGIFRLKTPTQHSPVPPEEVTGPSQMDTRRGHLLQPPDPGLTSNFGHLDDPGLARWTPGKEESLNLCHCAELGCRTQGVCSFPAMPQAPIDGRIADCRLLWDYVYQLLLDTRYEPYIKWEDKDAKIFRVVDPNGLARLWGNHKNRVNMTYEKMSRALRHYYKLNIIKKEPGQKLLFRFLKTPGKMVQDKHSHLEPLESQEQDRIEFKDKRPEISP
The settings on record: protein: recombinant; tags: N-terminal GST; dsDNA, one strand shown. The essentials:
as §1

Sequence of HSF1 (Q00613 whole entry): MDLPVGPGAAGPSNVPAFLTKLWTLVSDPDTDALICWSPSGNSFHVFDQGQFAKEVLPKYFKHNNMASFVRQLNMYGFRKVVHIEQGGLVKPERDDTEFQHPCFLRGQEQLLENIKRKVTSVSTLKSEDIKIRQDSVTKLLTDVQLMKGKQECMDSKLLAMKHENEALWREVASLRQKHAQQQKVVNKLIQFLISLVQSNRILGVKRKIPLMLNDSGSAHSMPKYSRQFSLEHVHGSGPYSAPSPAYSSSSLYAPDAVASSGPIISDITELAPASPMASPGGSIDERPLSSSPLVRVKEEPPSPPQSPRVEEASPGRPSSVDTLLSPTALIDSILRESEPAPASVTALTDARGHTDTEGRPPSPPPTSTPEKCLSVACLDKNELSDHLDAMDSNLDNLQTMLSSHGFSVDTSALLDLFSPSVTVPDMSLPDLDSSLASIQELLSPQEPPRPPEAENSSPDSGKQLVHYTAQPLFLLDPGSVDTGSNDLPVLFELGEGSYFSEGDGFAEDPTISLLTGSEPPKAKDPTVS
Sequence of CRX (O43186 whole entry): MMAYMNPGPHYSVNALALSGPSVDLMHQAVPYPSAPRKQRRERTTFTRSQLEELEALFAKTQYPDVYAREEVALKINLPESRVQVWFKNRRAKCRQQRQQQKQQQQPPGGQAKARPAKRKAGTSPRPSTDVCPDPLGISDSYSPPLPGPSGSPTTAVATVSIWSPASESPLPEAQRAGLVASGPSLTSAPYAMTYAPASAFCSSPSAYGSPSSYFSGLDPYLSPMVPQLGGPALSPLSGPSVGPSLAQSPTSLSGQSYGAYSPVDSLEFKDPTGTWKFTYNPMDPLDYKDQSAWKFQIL

For TAGGTA, the binding signal with FLI1 was 1.02 fold enrichment (6-mer frequency, TF over GST control); with ELK1, 1.06 fold enrichment (6-mer frequency, TF over GST control); with FEV, 1 fold enrichment (6-mer frequency, TF over GST control); in the assay with HSF1, 1.03 fold enrichment (6-mer frequency, TF over GST control); with ELF3, 1.12 fold enrichment (6-mer frequency, TF over GST control); with CRX, 1.22 fold enrichment (6-mer frequency, TF over GST control). Also, the binding signal with ERF is 1.08 fold enrichment (6-mer frequency, TF over GST control); in the assay with ETV3L, 1.01 fold enrichment (6-mer frequency, TF over GST control); with ETS2, 1.03 fold enrichment (6-mer frequency, TF over GST control); with SPDEF, 1.02 fold enrichment (6-mer frequency, TF over GST control); with ETV7, 1.1 fold enrichment (6-mer frequency, TF over GST control).
